Source: PubChem BioAssay (NCI)
Compounds without any hit were thinned out: in the full panel of roughly 83,000, 20% have a hit.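 Treatment: one concentration, 48 hours, 96-well format. Scoring: percent growth, with anything below 10 considered active.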 Unmarked numbers belong to inactive results. Active and inactive are the calls of the source.

Each molecule was assayed on MDA-MB-468 breast (assay: NCI-60 one-dose screen, 48 h (100 = growth as untreated, 0 = no growth, -100 = all killed)). Conditions: 10 µM unless noted.

Row | Structure (SMILES) | growth
1 | COc1ccc(NC(=O)[C@H](C)N)cc1C(=O)Nc1cccc(-c2cc(=O)c3c(OC)c(OC)c(OC)cc3o2)c1 | 58.5%
2 | COc1ccc(-c2nn(-c3cccc(NC(=O)Nc4cccc(C(F)(F)F)c4)c3)cc2-c2ccncc2)cc1Cl | 27.5%
3 | CNCCNc1nc2ccccc2c2c(=O)c3cc(OC)ccc3sc12 | 44.7%
4 | [2H]c1nc(Nc2ncc3cc(C(=O)N(C)C)n(C4CCCC4)c3n2)c([2H])c([2H])c1N1C([2H])([2H])C([2H])([2H])NC([2H])([2H])C1([2H])[2H] | 89%
5 | CC(=O)CCC(=O)OCc1cc(=O)c(O)co1 | 101%
6 | Nc1c(C(=O)Nc2cccc3ccccc23)sc2nc3c(cc12)C(=O)CCC3 | 50%
7 | CCOCCNC1=C(Cl)C(=O)c2ccccc2C1=O | 94.7%
8 | Cc1ccc(NC(=O)c2cccc(CN3CCN(C)CC3)c2)cc1Oc1ccc(-c2[nH]nc3ncnc(N)c23)cc1 | 51.3%
9 | COc1cccc(N2CCN(c3ncnc4c3[nH]c3ccc(F)cc34)C[C@@H]2C)c1 | -12.5% (active)
10 | O=c1ncc(-c2ccc(C(F)(F)F)cc2)c(NC2CCCCCC2)[nH]1 | 11.8%
11 | CCCCCCNC(=O)Oc1ccc(/C(=C(/C)c2ccc(Cl)cc2)c2ccc(OCCN3CCCC3)cc2)cc1 | 62.6%
12 | CCCCN(CCCC)C(=O)[C@H](CC)[C@@H]1CC[C@@H](C)[C@@H]([C@H](C)[C@@H](O)[C@@H](C)C(=O)[C@H](CC)C2O[C@]3(C=CC(=O)[C@]4(CC[C@@](C)([C@H]5CC[C@](O)(CC)[C@H](C)O5)O4)O3)[C@H](C)C[C@@H]2C)O1 (some centres not stated) | -11.5% (active)
